Experimental data taken from the supplement of paper PMC6555819.

Each sequence was assayed on RXRa homodimer (NR concentration 180 nM) (assay: PBM binding z-score (relative to random genomic background probes); higher = stronger binding; sequences stand for … in GC…GCGATTGACAGCGTAGAATGAAGG).
How it was run: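 Each nuclear receptor dimer, without ligand, was incubated for 1 h on custom Agilent 4×180K protein-binding microarrays. Binding was detected with antibodies against each partner (one per run), and scanned fluorescence was regression-normalized. The binding z-scores are referenced to random human genomic background probes.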

Sequence	PBM binding z-score
ATATGTTGGTTAAGGGTCATTCAGGTTGGTTCGC	4.9
CGTCAAAGTTCACGGTAACGTAACAGAAAGCAGC	6.17
CCTACTGGCCCAAAAAGGTCATTGATGCCGATAA	5.25
CCGACTGGGGCAAAGGTTTCCATACTCAGTACGA	0.448
AGAATGAGGTTGAGATCAGGGAAACAGAATACAT	0.612
TGTCGGAGGACACGAAAGGTCAGAGCTCGACATC	4.22
CCTAGCAGGCCAATCTGGGTCACTCATGGCTTGA	0.53
CCTTACGGGTCACTCCAGGTTATAACATCGGAGT	4.36
ACTAGCAGGCCAAGTTTGGGTCATTCAAACAAAG	0.803
TCTACTAGGTCAGTTGGTCAGCTAACGAGCTGCC	1.24
CCGACTCGGGCAAGGTTACCATAACGCACAGCCA	1.11
CCTTATGGGTCACTGACAGGTTATAGCATTTGGA	4.43
CCTTCCGGGTCACTCCAGGTTATAGCATCGGAGT	4.33
TTACCAAGGTGAAGGTGGTTGATCCCTCTGTAGA	0.689
TGTCAAAGTTAAAAGGTAACGTAAGTATCCACAC	1.22
GTACCAAGGTGAATCGGTCGTTGATGAGTAGGCG	0.482
ACTAGCAGGCCAAGTTTGGGTCACACAAACAAAG	1.44
TTTAGCAGGCCAGAGGGTCACTCAAGAGGTACGG	2.32
ACTAGCAGGCCAAGGGTCACTCCAGATTAGTCCG	3.74
AGAATGAAGTTATACGTAGATCAGGGAAGAAAGT	-0.0486

Sequence	PBM binding z-score
ATCGAAAGGTCGAGGTGAGTCTAGAGAAAGGGAA	4.46
GCATAAAGGTAATACAAGGTGAAAGTCCGATTGT	1.32
ACTATTAGTTAACTTAGGGCAACCGATACGACGC	0.532
GCAGACAGGTGAAACGCAGGTTACTCAGGGTGGC	1.07
CCTCGGAGGACAGAAGGTCAGAGCAGTCCGCTTT	2.16
CATGCTAGGTCATGGTCAGCTAATCTACAGTATG	3.06
GCTTACGGGTCAAAGGTGATAGCATGAATAGAAT	7.79
CGTCCAAGGTCTATGCTAGGTCAGTGAAAGCATT	0.248
ATCTCTAGGTAACCAAGTTAAGTGAATGCCGAAC	0.154
CGTCCAAGGTCAGAGAGGTCTGTGAATGCCGAGT	3.4
AGACTGAGGTTATACGTAGATCAGGGAAGAAAGT	2.09
ACTATTAGTTGACTTTGGGCAACCGATACGACGC	0.476
ATATGTAGGTTACAGCCGGGTCATTCAGGCTATG	3.34
TCATATAGGGAAATGCTAGGTGAAAGTCCGATCT	0.678
ATATGTAGGTTACATCCAGGTCATTCAGGCTATG	2.91
GCGACTGGGGCTTCAGCAGGTTACCATAACTTAA	0.00147
TGACCAAGGTGAAAGGTCGTTGATGCACGCCTTG	5.72
CTACCAAGGTAAACAAGGTCGTTGATTACTATTC	1.06
TCTCGGAGGACACGAAGGTCAGATCTTTCCAGAG	2.48
CTCGAAAGGTCGTGCTCAGGTGAGTGTACCAAAC	4.95
